Values joined by “and” are separate entries in the source; they are usually repeats but may differ in a detail not shown here. Equal entries are not always repeated. The panel holds about 83,000 compounds, 20% with a hit somewhere; the sample as a whole holds those more often.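 The endpoint reported here, percent growth, reads 100 for growth as untreated, 0 for no net growth and -100 for all cells dead.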 Active and inactive are the calls of the source. The calls were made as follows: active = growth percent below 10; inactive = the rest.

For this experiment, the system named is MDA-MB-468 breast. In words: NCI-60 one-dose screen, 48 h (100 = growth as untreated, 0 = no growth, -100 = all killed). The conditions noted are these: 10 µM unless noted.
For `COc1ccc2c(c1)nc(N)c1c3cc(OC)c(OC)cc3cn21`, the growth was 2.7% (active).

`O=C(C(=O)N1CCOCC1)c1ccc(OC2OC(CO)C(O)C(O)C2O)cc1` (centres undefined): the growth was 105% (inactive).

For the compound `O=C(Cc1ccc(/C=C/C(=O)c2ncc[nH]2)cc1)Nc1ccc(S(F)(F)(F)(F)F)cc1`, the growth was 52.7% (inactive).

On to `COc1ccc(-n2nc(C)c3c(Nc4ccc(NC(=O)Nc5cccc(C(F)(F)F)c5)cc4)ncnc32)cc1`, for which the growth was -14% (active).

With `FC(F)(F)Oc1cccc(-c2cnc3ccc(-c4ccncc4)nn23)c1`, the growth was -10.5% (active).

As to `CCOc1cc(F)c([N+](=O)[O-])cc1[N+](=O)[O-]`, the growth is -35.2% (active).

With `O=C(COc1ccc(-c2nc3cc(Cl)c(Cl)cc3[nH]2)cc1)N=Nc1c(O)[nH]c2ccccc12`, the growth was -49.5% (active).

As to `Cc1cc(=O)n(-c2ccc(F)cc2)[nH]1`, the growth is 113% (inactive).

Turning to `CC(C)n1nc(C#Cc2cccc(NC(=O)c3cccc(C(F)(F)F)c3)c2)c2c(N)ncnc21`, the growth is 8.73% (active).

Regarding `O=C(Nc1ccccc1)Oc1c(Cl)c(Cl)c(Cl)c(Cl)c1Cl`, the growth is 116% (inactive) and 98.8% (inactive).

Regarding `COc1ccc(C2=CC(c3ccc(Oc4ccnc5cc(Cl)ccc45)c(OC)c3)c3c(nc(OC)[nH]c3=O)N2)cc1` (centres undefined), the growth is 61.4% (inactive).

As for `O=C(Nc1cccc(-c2ccc(Cl)c(C(F)(F)F)c2)c1)C1CCN(Cc2cccc3cccnc23)CC1`, the growth was -5.03% (active).

Consider `COc1ccc(-c2ncc(-c3ccccc3)[nH]2)cc1OC`, for which the growth was 89.1% (inactive).

`COc1ccc(C[C@H](N)C(=O)N[C@@H]2[C@@H](CO)OC(n3cnc4c(N(C)C)ncnc43)[C@@H]2O)cc1` (some centres undefined): the growth was -70.8% (active).
